Assay [1] in a line: NCI Yeast Anticancer Drug Screen. Data for the rad50 strain (AID 155).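 Note: 0% = growth of vehicle-only cultures of the same strain.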 The note with it: S. cerevisiae rad50 strain growth inhibition, active compounds read high. In short, it runs like this:
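Relative growth inhibition (compound vs vehicle) was measured in yeast with a defined repair-gene alteration.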

The nature of assay [2]: NCI Yeast Anticancer Drug Screen. Data for the mec2-1 strain (AID 157). The note with it: S. cerevisiae mec2-1 strain, active compounds read high. A digest of the protocol: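 Yeast mec2-1 mutant treated with compound. Readout: growth inhibition vs vehicle controls.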
A short description of assay [3]: NCI Yeast Anticancer Drug Screen. Data for the sgs1 mgt1 strain (AID 161).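 Note: 0% = growth of cultures given vehicle only.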 Particulars: S. cerevisiae sgs1 mgt1 strain, active compounds read high. A digest of the protocol: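 Read-out: growth inhibition vs vehicle controls. Cells: mutant yeast strain deficient in DNA damage repair.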
A short description of assay [4]: NCI Yeast Anticancer Drug Screen. Data for the cln2 rad14 strain (AID 165).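 Note: 0% = growth equal to vehicle treated cultures.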 Particulars: S. cerevisiae cln2 rad14 strain, active compounds read high. In short, it runs like this:
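cln2 rad14 yeast strain; compound exposure; growth inhibition read vs vehicle controls.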

A short description of assay [5]: NCI Yeast Anticancer Drug Screen. Data for the bub3 strain (AID 167). The note with it: S. cerevisiae bub3 mutant strain, active compounds read high. In short, it runs like this: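 Screening used yeast with an engineered genetic alteration affecting cell cycle control. Compound-exposed cultures were compared with vehicle cultures, and reduced growth was taken as inhibition.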

Assay [6] is described as follows: NCI Yeast Anticancer Drug Screen. Data for the mlh1 rad18 strain (AID 175). Particulars: S. cerevisiae mlh1 rad18 strain growth inhibition, active compounds read high. A digest of the protocol:
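Yeast w/ defined DNA-repair lesions; compound exposure; growth vs vehicle controls → % inhibition.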

Setting [7] is: at 5.0 µM (retest, dose inferred, filed as 0.5).
Where [8] appears, read: at 50.0 µM (retest, dose inferred, filed as 5.0).

This is part of a sample that, as a whole, favours compounds with a hit. Of some 79,000 tested, about 15% had one in any assay. Values without a mark were called inactive. Activity calls are given as the source filed them. Cut-off read from the data, not from the text of the source: active = growth inhibition above about 70%; inactive = the rest.

For the compound `CCCCCCCC[N+](C)(CCCCCCCC)CCCCCCCC`, the growth inhibition in assay [1] (setting [7]) is 51%; in assay [1] (setting [8]), 95% (active); in assay [1] (at 50.0 µM), 90.5% (active); in assay [2] (setting [7]), 47%; in assay [2] (setting [8]), 91% (active); in assay [2] (at 50.0 µM) it was 92.2% (active). Besides, the growth inhibition in assay [3] (setting [7]) was 98% (active); in assay [3] (setting [8]) it was 97% (active); in assay [3] (at 50.0 µM) it was 93% (active); in assay [4] (setting [7]) it was 71% (active); in assay [4] (setting [8]), 98% (active); in assay [4] (at 50.0 µM), 91.7% (active). Moreover, the growth inhibition is 96% (active) in assay [5] (setting [7]); 96% (active) in assay [5] (setting [8]); 91.7% (active) in assay [5] (at 50.0 µM); 41% in assay [6] (setting [7]); 98% (active) in assay [6] (setting [8]); 91.2% (active) in assay [6] (at 50.0 µM).
Regarding `Cc1ccc(C)c(N2C(=O)C(=O)c3c(C)ccc(C)c32)c1`, the growth inhibition in assay [1] (setting [7]) is 12%; in assay [1] (setting [8]), 96% (active); in assay [1] (at 50.0 µM), 99% (active); in assay [2] (setting [7]), 13%; in assay [2] (setting [8]) it was 66%; in assay [2] (at 50.0 µM), 99% (active). The growth inhibition in assay [3] (setting [7]) is 12%; in assay [3] (setting [8]), 98% (active); in assay [3] (at 50.0 µM) it was 97.7% (active); in assay [4] (setting [7]), 27%; in assay [4] (setting [8]), 23%; in assay [4] (at 50.0 µM), 89.8% (active). The growth inhibition was 8% in assay [5] (setting [7]); 10% in assay [5] (setting [8]); 97.8% (active) in assay [5] (at 50.0 µM); 14% in assay [6] (setting [7]); 80% (active) in assay [6] (setting [8]); 98.8% (active) in assay [6] (at 50.0 µM).
With `CN(C)c1nc(N(C)C)nc([N+](C)(C)C)n1`, the growth inhibition is 1% in assay [1] (setting [7]); -1% in assay [1] (setting [8]); 98.5% (active) in assay [1] (at 50.0 µM); -3% in assay [2] (setting [7]); 1% in assay [2] (setting [8]); 98% (active) in assay [2] (at 50.0 µM). The growth inhibition in assay [3] (setting [7]) is -1%; in assay [3] (setting [8]), -4%; in assay [3] (at 50.0 µM) it was 99.1% (active); in assay [4] (setting [7]), -3%; in assay [4] (setting [8]), -1%; in assay [4] (at 50.0 µM) it was 96.5% (active). The growth inhibition in assay [5] (setting [7]) was 0%; in assay [5] (setting [8]) it was -5%; in assay [5] (at 50.0 µM) it was 98% (active); in assay [6] (setting [7]), -5%; in assay [6] (setting [8]), -7%; in assay [6] (at 50.0 µM) it was 98.7% (active).
For the compound `CCC1=C(c2ccccc2)C(O)(c2ccccc2)C(CC)C1=O` (stereo not drawn), the growth inhibition in assay [1] (setting [7]) is -3%; in assay [1] (setting [8]), 99% (active); in assay [1] (at 50.0 µM) it was 94% (active); in assay [2] (setting [7]) it was -5%; in assay [2] (setting [8]) it was 99% (active); in assay [2] (at 50.0 µM), 92.5% (active). Moreover, the growth inhibition was -7% in assay [3] (setting [7]); 99% (active) in assay [3] (setting [8]); 97.3% (active) in assay [3] (at 50.0 µM); 5% in assay [4] (setting [7]); 99% (active) in assay [4] (setting [8]); 92.2% (active) in assay [4] (at 50.0 µM). For the same compound, the growth inhibition in assay [5] (setting [7]) was -4%; in assay [5] (setting [8]) it was 99% (active); in assay [5] (at 50.0 µM), 97.7% (active); in assay [6] (setting [7]) it was -2%; in assay [6] (setting [8]), 98% (active); in assay [6] (at 50.0 µM), 97.8% (active).
As to `c1ccc([P+](Cc2ccc(C[P+](c3ccccc3)(c3ccccc3)c3ccccc3)s2)(c2ccccc2)c2ccccc2)cc1`, the growth inhibition in assay [1] (setting [7]) was 35%; in assay [1] (setting [8]), 90% (active); in assay [1] (at 50.0 µM) it was 80% (active); in assay [2] (setting [7]), 33%; in assay [2] (setting [8]), 96% (active); in assay [2] (at 50.0 µM), 80.3% (active). The growth inhibition in assay [3] (setting [7]) was 37%; in assay [3] (setting [8]), 98% (active); in assay [3] (at 50.0 µM), 80.7% (active); in assay [4] (setting [7]), 17%; in assay [4] (setting [8]), 77% (active); in assay [4] (at 50.0 µM) it was 67.4%. Further, the growth inhibition was 47% in assay [5] (setting [7]); 96% (active) in assay [5] (setting [8]); 81% (active) in assay [5] (at 50.0 µM); 43% in assay [6] (setting [7]); 96% (active) in assay [6] (setting [8]); 75.8% (active) in assay [6] (at 50.0 µM).
Consider `Oc1c(Br)ccc2c(O)c(Br)ccc12`, for which the growth inhibition in assay [1] (setting [7]) is 42%; in assay [1] (setting [8]), 93% (active); in assay [1] (at 50.0 µM), 89.7% (active); in assay [2] (setting [7]), 51%; in assay [2] (setting [8]) it was 94% (active); in assay [2] (at 50.0 µM) it was 91% (active). In addition, the growth inhibition was 36% in assay [3] (setting [7]); 98% (active) in assay [3] (setting [8]); 92.5% (active) in assay [3] (at 50.0 µM); 57% in assay [4] (setting [7]); 98% (active) in assay [4] (setting [8]); 90.5% (active) in assay [4] (at 50.0 µM). In addition, the growth inhibition in assay [5] (setting [7]) is 53%; in assay [5] (setting [8]), 97% (active); in assay [5] (at 50.0 µM), 90.8% (active); in assay [6] (setting [7]) it was 31%; in assay [6] (setting [8]) it was 88% (active); in assay [6] (at 50.0 µM) it was 89.4% (active).

(Values after PubChem BioAssay (NCI).)
